Source: PubChem BioAssay AID492997 (Johns Hopkins Ion Channel Center, 2010)
About 2,000 (41%) of roughly 4,900 compounds were called active.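 How the source made its calls: active means thallium signal drop beyond 5 SD of the untreated control mean, on both duplicate plates; inactive means the rest.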 The set was probably picked from earlier hits. A selection follows.

Experiment: nonspecific activity without KCNK9 expression – cell-based, second counter screen, non-induced KCNK9-HEK293, counter-screen for KCNK9 inhibitor project, confirmation (AID 492997);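 on inhibition: plate controls were buffer only IC0 wells for no effect and SID17386958 at its maximal inhibitory level for full effect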
Details: non-induced KCNK9-HEK293, FluxOR thallium flux, at 10 µM; active compounds read high
With Cc1nc(N2CCN(c3ccccn3)CC2)c2c(C)c(C(=O)Nc3ccc(F)c(Cl)c3)sc2n1 the inhibition was 24.5% (active).
In the case of CCOC(=O)c1cc2sccc2n1Cc1ccc(C#N)cc1, the inhibition is reported as 53% (active).
With CCCCCn1c(=O)c(C(=O)OCC)c(Cl)c2ccccc21 the inhibition was 40.5% (active).
In the case of COc1ccc(Nc2ncnc3sc(-c4ccccc4)cc23)c(OC)c1, the inhibition is reported as “inactive”.
For O=C(NCc1ccccc1)C1=C[C@@H](C2CCCCC2)C[C@@H](OCc2ccc(CO)cc2)O1, the inhibition was “inactive”.
For O=C(Nc1ccccc1[N+](=O)[O-])C1C(c2ccccc2)=C1c1ccccc1, the inhibition was 26% (active).
For CCOc1ccccc1NC(=O)C12CC3CC(C1)CC(c1ccc(C)cc1)(C3)C2, the inhibition was “inactive”.
For CC1(C)CC(=O)CC2(C1)NCC(c1ccccc1Cl)c1c2[nH]c2ccccc12 (stereo unspecified), the inhibition was 33% (active).
For COc1ccc(OC)c(C(=O)c2coc3ccc(OC)cc23)c1, the inhibition was 27% (active).
With Cc1cccc(NC(=O)N(Cc2cc3cc(C)cc(C)c3[nH]c2=O)CC2COCCO2)c1 (stereo unspecified) the inhibition was “inactive”.
With O=C(Nc1cc(Cl)cc(Cl)c1)C(NCCCO)c1ccccc1 (stereo unspecified) the inhibition was 29% (active).
With Cc1ccc(C(=O)c2c(NC(=O)c3ccncc3)sc3c2CCCC3)cc1 the inhibition was “inactive”.
With COC(=O)c1cc(NC2c3ccccc3C(=O)N2c2ccc(Cl)cn2)cc(C(=O)OC)c1 (stereo unspecified) the inhibition was 28.5% (active).
In the case of CCc1ccccc1NC(=O)/C(=C/c1ccccc1)c1ccccc1, the inhibition is reported as 51.5% (active).
With Cc1ccccc1CSCCNC(=O)c1ccc(N(C)S(=O)(=O)c2ccccc2)cc1 the inhibition was “inactive”.
For CC1CCN(C(=S)c2ccc(-c3ccc(Cl)cc3Cl)o2)CC1, the inhibition was “inactive”.
In the case of Fc1ccc(Cn2nnnc2C(c2cccs2)N2CCCCCC2)cc1 (stereo unspecified), the inhibition is reported as 30.5% (active).
With CC(C)N(C(=O)CSc1nc(COc2ccccc2)nc2ccccc12)C(C)C the inhibition was 29.5% (active).
With Cc1ccc(Cn2ccc(NC(=O)c3cc(C(C)C)on3)n2)cc1 the inhibition was “inactive”.
With O=C(N/N=C/c1ccccn1)c1cccc(NC(=O)c2ccc(Cl)cc2)c1 the inhibition was 22.5% (active).
In the case of CCN(CC)C(=O)CC1(c2ccccc2OC)CCOC(C(C)C)C1 (stereo unspecified), the inhibition is reported as 38% (active).
For Cc1cc(C=O)c(C)n1-c1ccc(NC2CCCCC2)c([N+](=O)[O-])c1, the inhibition was 55% (active).
In the case of Clc1ccc(CSc2nnc(/C=C/c3ccccc3)o2)c(Cl)c1, the inhibition is reported as “inactive”.
With COC(=O)c1cccc(C(=O)N2CCCC(Nc3ccc4c(c3)OCCO4)C2)c1 (stereo unspecified) the inhibition was “inactive”.
With COc1cc(C2CC(=O)N3CN(Cc4ccccc4)CSC3=C2C#N)ccc1OCc1ccccc1 (stereo unspecified) the inhibition was “inactive”.
For CCc1nnc(NS(=O)(=O)c2ccc(NC(=S)NC(=O)/C=C/c3cccs3)cc2)s1, the inhibition was “inactive”.
With Cc1cc(Cl)ccc1C(=O)C1CCCN(C(=O)CCN2CCCO2)C1 (stereo unspecified) the inhibition was “inactive”.
With CCCCN(CC)C(=O)C1CCCN(S(=O)(=O)c2cccc3nsnc23)C1 (stereo unspecified) the inhibition was “inactive”.
For CCOc1ccccc1NC(=O)C1CCCN(S(=O)(=O)c2ccccc2)C1 (stereo unspecified), the inhibition was “inactive”.
In the case of CCOC(=O)C1(CCOc2ccccc2)CCN(Cc2cc(OC)c(O)cc2Cl)CC1, the inhibition is reported as “inactive”.
With O=C(CC(NC(=O)c1ccccc1)c1ccccc1)Nc1ccc(F)c(F)c1 (stereo unspecified) the inhibition was 37% (active).
For Cc1cccc(N2CCN(C(=O)c3cccc(S(=O)(=O)N4CCc5ccccc5C4)c3)CC2C)c1 (stereo unspecified), the inhibition was “inactive”.
In the case of CCC1=NN(C(=O)Cc2ccc([N+](=O)[O-])cc2)C(O)(c2ccc(Br)cc2)C1 (stereo unspecified), the inhibition is reported as 28.5% (active).
In the case of Cc1[nH][nH]c(=O)c1C(c1ccc(-c2ccc(Cl)cc2)o1)c1c(C)[nH][nH]c1=O, the inhibition is reported as “inactive”.
In the case of CCOc1ccc(CN(Cc2ccco2)C(c2cccs2)c2nnnn2C(C)(C)C)cc1 (stereo unspecified), the inhibition is reported as 41% (active).
For O=C1/C(=C/c2ccc3c(c2)OCO3)CCC/C1=C\c1ccc2c(c1)OCO2, the inhibition was “inactive”.
For O=C(NCc1ccco1)c1ccc(NS(=O)(=O)c2cccc([N+](=O)[O-])c2)cc1, the inhibition was “inactive”.
In the case of O=C(Nc1ccc(Cl)c(Cl)c1)N1CC=C(c2ccccc2)CC1, the inhibition is reported as “inactive”.
In the case of COCCN(C(=S)Nc1cccc(Cl)c1C)C(C)c1ccco1 (stereo unspecified), the inhibition is reported as “inactive”.
With O=C(Nn1c(SCc2ccc([N+](=O)[O-])cc2)nc2ccccc2c1=O)c1ccc(F)cc1 the inhibition was “inactive”.
For CCC(c1nnnn1Cc1ccco1)N(CCc1ccccc1)Cc1cc2cccc(C)c2[nH]c1=O (stereo unspecified), the inhibition was 33.5% (active).
In the case of CC(C)(C)NC(=O)NC(=O)CN1CCC(Cc2ccccc2)CC1, the inhibition is reported as “inactive”.
For COc1ccc(C(=O)Nc2ccccc2C(=O)N/N=C/c2ccccc2OC)cc1, the inhibition was 31% (active).
With CCCCCCCCCCOC(=O)Cn1c(COc2cccc(OC)c2)[n+](C)c2ccccc21 the inhibition was 28% (active).
With Cc1ccc(CN2CCN(/N=C/c3ccco3)CC2)c(C)c1 the inhibition was “inactive”.
With Cc1c(C(=O)Nc2ccccn2)oc2ccc(Br)cc12 the inhibition was 29.5% (active).
For C[C@@]12C(=O)N(c3cccc(Br)c3)C(=O)N1[C@H](c1ccc(Cl)cc1)[C@@H]1C(=O)N(C3CCCCC3)C(=O)[C@@H]12, the inhibition was “inactive”.
For O=C1N=C2SCCN2/C1=C\c1c(Cl)cccc1Cl, the inhibition was “inactive”.
With CCC(C)(C)n1nnnc1C(c1cccs1)N1CCN(c2nc3ccccc3s2)CC1 (stereo unspecified) the inhibition was 34.5% (active).
In the case of Cc1ccc(NC2CCCN(C(=O)CCC3(C)CC3)C2)cc1C (stereo unspecified), the inhibition is reported as “inactive”.
With Oc1ccc(/C=N/Nc2nc(-c3ccccc3F)nc3ccccc23)c(O)c1 the inhibition was 32% (active).
In the case of CN(c1ccccc1)S(=O)(=O)c1cccc(NC(=O)Cc2c(F)cccc2Cl)c1, the inhibition is reported as 23.5% (active).
With CCOC(=O)C(C)n1cnc2scc(-c3ccc(C)c(C)c3)c2c1=O (stereo unspecified) the inhibition was “inactive”.
In the case of Cc1cc(C)cc(OCC(=O)Nc2cc(NC(=O)COc3cc(C)cc(C)c3)cc(C(=O)O)c2)c1, the inhibition is reported as “inactive”.
For O=C(COc1ccc(Cl)cc1Cl)N/N=C/c1ccccn1, the inhibition was “inactive”.
For c1ccc(C(c2ccccc2)N2CCN(Cc3nnnn3C3CCCCC3)CC2)cc1, the inhibition was 29% (active).
With CC1=C/C(=N\OS(=O)(=O)c2ccccc2)C=CC1=O the inhibition was “inactive”.
In the case of O=C(COC(=O)c1c2c(nc3ccccc13)CCCC2)c1ccc(Br)s1, the inhibition is reported as 22.5% (active).
With Cc1ccc(C)c(NC(=S)NNC(=S)Nc2ccc(C(C)C)cc2)c1 the inhibition was “inactive”.
In the case of COc1ccc(-c2noc(CSc3ccc(C)cc3)n2)cc1, the inhibition is reported as “inactive”.
With Cn1nc(-c2ccccc2)c(CSc2cccc(Cl)c2)c1Cl the inhibition was 38% (active).
